# Source: PubChem (National Center for Advancing Translational Sciences (NCATS))
# In the library only some 10% were active in any assay of this set; here they are far more common.
# JMJD2A Tudor inh = blocks the human JMJD2A Tudor domain; actives 4.4% (n = 390,000); Potency, µM (doses to about 114 µM), inactives show at the top dose activity change, negative = inhibition, hits mostly inhibitors; AlphaScreen JMJD2A-Tudor / H3K4me3 peptide binding; further: potency means the concentration at half of the fitted maximal effect; on the % scale 0 is the no-effect control and ±100 the full control effect; nearly all actives have a fitted effect of over 50% in size
# Target sequence (O75164 whole entry, looked up, the tested form may be a part): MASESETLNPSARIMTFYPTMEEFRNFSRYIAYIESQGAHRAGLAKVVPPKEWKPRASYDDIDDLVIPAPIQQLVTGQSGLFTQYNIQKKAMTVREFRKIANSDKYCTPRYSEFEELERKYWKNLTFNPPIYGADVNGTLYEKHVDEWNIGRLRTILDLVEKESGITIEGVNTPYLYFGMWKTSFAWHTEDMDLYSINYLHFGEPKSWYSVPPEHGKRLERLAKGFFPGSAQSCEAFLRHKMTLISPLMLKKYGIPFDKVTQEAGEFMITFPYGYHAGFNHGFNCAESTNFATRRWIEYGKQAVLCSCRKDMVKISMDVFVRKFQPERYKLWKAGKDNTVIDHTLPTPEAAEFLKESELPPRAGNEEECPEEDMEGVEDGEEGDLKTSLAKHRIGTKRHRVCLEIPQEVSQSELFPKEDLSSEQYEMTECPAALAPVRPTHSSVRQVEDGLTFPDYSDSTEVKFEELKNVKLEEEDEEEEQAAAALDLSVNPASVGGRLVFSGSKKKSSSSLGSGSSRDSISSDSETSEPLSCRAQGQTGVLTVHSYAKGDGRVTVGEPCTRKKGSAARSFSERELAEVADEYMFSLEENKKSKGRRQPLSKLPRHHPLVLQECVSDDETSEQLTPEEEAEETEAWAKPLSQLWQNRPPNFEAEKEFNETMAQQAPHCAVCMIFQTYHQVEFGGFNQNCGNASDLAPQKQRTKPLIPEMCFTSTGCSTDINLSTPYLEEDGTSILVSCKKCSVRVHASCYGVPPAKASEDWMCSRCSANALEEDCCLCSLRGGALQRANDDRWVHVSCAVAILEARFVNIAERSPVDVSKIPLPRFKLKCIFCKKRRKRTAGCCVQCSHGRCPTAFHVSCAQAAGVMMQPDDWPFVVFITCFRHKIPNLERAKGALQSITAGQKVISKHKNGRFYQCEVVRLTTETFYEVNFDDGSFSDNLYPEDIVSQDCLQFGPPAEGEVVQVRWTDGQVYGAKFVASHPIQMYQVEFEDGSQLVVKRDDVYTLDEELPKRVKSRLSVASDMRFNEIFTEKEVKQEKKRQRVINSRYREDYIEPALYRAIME
# HP1b chromo inh = inhibitors of HP1-beta chromodomain binding to methylated histone tails; actives 0.56% (n = 390,000); Potency, µM (highest dose often 114 µM), without a hit: at the top dose activity change, negative = inhibition, actives largely listed as inhibitors; AlphaScreen HP1-beta / biotin-H3K9me3 peptide binding; P83916; further: potency means the concentration at half of the fitted maximal effect; nearly all actives have a fitted effect of over 70% in size
#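 AlphaScreen: HP1-beta (50 nM) preformed 30 min with biotin-H3(1-18)K9me3 peptide (50 nM) in PBS pH 7.4, 0.01% Tween-20. Compound added for 30 min at RT, then streptavidin donor/nickel chelate acceptor beads (10 ug/mL) for 30 min.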
# CtBP-E1A inh = blocks the CtBP interaction with E1A | activity change, % (no concentration beside the values) | actives 0.49% (n = 340,000) | AlphaScreen GST-E1A/His-CtBP binding, 1536-well; active compounds read low; in the data active means activity change below about -65%; inconclusive means mostly about -30% to -63%; further: on the % scale 0 is the no-effect control and ±100 the full control effect
#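 GST-E1A and His-tagged CtBP (125 nM each as 5X stock) were preincubated with pin-transferred compound for 2 h at 37 °C in the dark, then glutathione donor and nickel acceptor beads were added for 1 h before AlphaScreen reading.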
# BAZ2B block = blocks human BAZ2B. Q9UIF8. AlphaScreen BAZ2B-H3K14Ac peptide displacement. Potency, µM (doses to about 114 µM), for inactives: top-dose activity change, negative = inhibition, hits mostly inhibitors. actives 4.4% (n = 360,000). AID 504333; further: potency means the concentration at half of the fitted maximal effect; on the % scale 0 is the no-effect control and ±100 the full control effect; nearly all actives have a fitted effect of over 60% in size
#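 AlphaScreen displacement: compounds (up to 110uM) incubated 30 min at room temperature with a preformed 50 nM BAZ2B/50 nM biotinylated H3K14Ac peptide complex in PBS pH 7.4 with Tween-20. Donor and acceptor beads at 10 ug/mL final added, 20 min light-protected before reading.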
# Six1-Eya2 inh = inhibitors of human Six1/Eya2 interaction; activity change, % (no concentration beside the values); Q15475+O00167; AlphaScreen GST-Six1/His-Eya2 binding, biochemical; active compounds read low; AID 651725; actives 0.56% (n = 360,000); in the data active means activity change below about -65%; inconclusive means mostly about -30% to -63%; further: on the % scale 0 is the no-effect control and ±100 the full control effect
#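 AlphaScreen luminescence read after one hour at 37 °C in darkness. Pin-transferred compounds met GST-Six1 and His-Eya2 protein (5X stock 250 nM/500 nM) plus glutathione donor and Ni-chelate acceptor beads (5X, 50 ug/mL).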
# G9a inh = G9a (human) methyltransferase inhibition; Q96KQ7; G9a H3K9 monomethylation, AlphaScreen, 2 h; Potency, µM (highest dose often 102 µM), for the others: at the top dose activity, negative = inhibition, actives largely listed as inhibitors; actives 8.8% (n = 350,000); further: potency means the concentration at half of the fitted maximal effect; on the % scale 0 is the no-effect control and ±100 the full control effect; nearly all actives have a fitted effect of over 75% in size
#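 Step 1: enzyme (final 20 nM) with compound, 15 min RT. Step 2: substrate peptide 500 nM and SAM 20 uM, 2 h RT. Step 3: anti-H3K9me1 antibody and AlphaScreen beads, 10 min, then plate read.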
# Numbers without * were called inactive; ? = inconclusive; / = not tested or not shown; ! = not active in a repeat; [ ] = remark or other dose. Unless noted, the call rests on the fitted dose curve; in most records, active means well fitted inhibition curve with a large enough effect; inconclusive means small, poorly fitted or top-dose-only effect; inactive means no such curve, though single readings can be large or run the other way.
SMILES,JMJD2A Tudor inh,HP1b chromo inh,CtBP-E1A inh,BAZ2B block,Six1-Eya2 inh,G9a inh
O=[As]O[As]=O (configuration not stated),/,/,/,/,/,26%[59 µM]
c1ccc([Se]c2c(-c3ccccc3)[se]c3ccccc23)cc1,/,/,/,/,/,85%[59 µM]
CCC1CO/C(=C(\C(Cl)=C(Cl)Cl)[N+](=O)[O-])N1Cc1ccc(Cl)nc1 (configuration not stated),-28%,20%,1,79µM*,3,?
Cc1c(N=Nc2c(O)n(-c3ccc(Br)cc3)c(=O)[nH]c2=O)c(=O)n(-c2ccccc2)n1C,35µM*,28%,-94*,28µM*,-92*,/
O=C(N/N=C/c1c(O)n(CCc2ccc(F)cc2)c(=O)[nH]c1=O)c1ccccc1,?,53%,-5,-25%,-9,-38%
CCn1cc(C(=O)NCCc2ccc(OC)c(OC)c2)c(=O)c2cc(S(=O)(=O)N(C)C3CCCCC3)ccc21,-35%,1%,/,/,/,?
CN(CCCC(=O)c1cccnc1)N=O,/,/,/,/,/,34%[59 µM]
NC1CC1c1ccccc1 (configuration not stated),/,/,/,/,/,36%[59 µM]
COc1cc(C(=O)Nc2ccc(Br)cc2C(=O)c2ccccc2Cl)cc(OC)c1OC,-20%,11%,1,2%,-11,-7%[59 µM]
O=C(/C=C/c1ccc2c(c1)OCO2)c1c(O)n(CCC2=CCCCC2)c(=O)[nH]c1=O,-11%,14%,7,9%,4,11µM*
O=C(C(=O)N1CCc2ccccc2C1)c1cn(CC(=O)N2CCCCC2)c2ccccc12,-21%,38%,-11,-4%,-4,40µM*
N#Cc1ccc(CN2CCCC3(CCN(C(=O)Oc4ccccc4)CC3)C2)cc1,/,/,/,/,/,-17%[12.7 µM]
CCCCCCCCCCCCCC(=O)O[C@@H]1[C@@H](C)[C@@]2(O)[C@H](C=C(CO)C[C@]3(O)C(=O)C(C)=C[C@@H]23)[C@@H]2C(C)(C)C12OC(C)=O (some centres not stated),/,/,/,/,/,9%[59 µM]
CCN1C(=O)N(CC)C(=O)C2(Cc3ccccc3N3CCN(c4ccccc4)CC32)C1=O (configuration not stated),-22%,42%,/,?,-3,2µM*
CCN1C[C@]2(COC)CC[C@H](O)[C@@]34[C@@H]5C[C@H]6[C@@H](OC)[C@H]5[C@](O)(C[C@@H]6OC)[C@@](O)([C@@H](OC)[C@H]23)[C@@H]14,/,/,/,/,/,22%[21.5 µM]
O=C(Nc1ccc(Cl)cc1)O/N=C(\c1ccccc1)c1ccccn1,10µM*,23%,?,14µM*,?,?
CN1CCCCC1c1cccnc1 (configuration not stated),/,/,/,/,/,41%[59 µM]
CCC(CC)NCc1c[nH]c2ccccc12,22µM*,-30%,3,79µM*,-1,14µM*
O=C(O)c1cc[c]([Hg][Cl])cc1,0.89µM*,?,?,1.3µM*,-4,1µM*!
CC(C)(C)[C@]1(O)C[C@@H]2OC(=O)CC23C(=O)O[C@@H]2OC(=O)[C@H](O)C231 (some centres not stated),/,/,/,/,/,29%[59 µM]
Cc1cccc(C(O)(C(=O)NNC(=O)CN2CCN(C)CC2)c2cccc(C)c2)c1,-9%,11%,-7,-3%,6,71µM*
Cn1c(O)c(C=NCCN2CCOCC2)c(=O)n(C)c1=S,-6%,5%,-2,?,-1,32µM*
NC(N)=Nc1ccc2[nH]c3c(c2c1)C[C@@]1(O)[C@H]2Cc4ccc(O)c5c4[C@@]1(CCN2CC1CC1)[C@H]3O5,3.5µM*,?,-22,25µM*,-7,1.3µM*
C(#CCN1CCOCC1)COC/C=C/c1ccccc1,-15%,2%,0,1%,5,45µM*
O=C(c1ccc(F)cc1)N1CCC2(CC1)OCCO2,-11%,14%,/,-6%,4,/
O=C(Oc1ccccc1)N1CCC2(CCN(Cc3ccccc3)CC2)CC1,/,/,/,/,/,8%[12.7 µM]
O=C1NC(=S)NC(=O)C1C/C=C/c1ccccc1,79µM*,-22%,9,1%,0,7.9µM*
